Each structure is given as a SMILES string. Records with an inconclusive call do not appear. Where a call stands in place of a potency, no number is given. The source made the active and inactive calls. Calls come from the whole dose curve; as a rule, active = well fitted inhibition curve with a large enough effect; inconclusive = small, poorly fitted or top-dose-only effect; inactive = flat fitted curve, though single readings scatter.

Calcium and integrin-binding protein 1 (Homo sapiens), sequence (Q99828 whole entry, looked up): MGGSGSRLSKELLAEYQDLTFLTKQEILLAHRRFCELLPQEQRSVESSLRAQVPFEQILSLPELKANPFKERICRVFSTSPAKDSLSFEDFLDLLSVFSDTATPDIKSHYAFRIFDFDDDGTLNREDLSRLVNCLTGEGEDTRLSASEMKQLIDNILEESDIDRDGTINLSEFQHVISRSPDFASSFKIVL

The assay deals with Calcium and integrin-binding protein 1 (Homo sapiens) (UniProt Q99828). Nature of the assay: Primary qHTS for Identification of Calcium Integrin Binding Protein 1 (CIB1) Competitor (AID 1508620).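 Note: GST tagged CIB1 binding a fluorescein labelled alphaIIb integrin peptide tracer; top concentration of the series differs between compounds.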 To be noted: CIB1-GST / FITC-alphaIIb peptide fluorescence polarization; series mostly up to 114 µM. The essentials:
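CIB1-GST (1 uM final) and compound incubated 15 min at room temperature before adding FITC-alphaIIb peptide tracer (100 nM final). Competition for binding read by fluorescence polarization (ex 480, em 540) after another 15 min at room temperature.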
For orientation: qHTS replaces the single test concentration by a dilution series.
As for `CN1CCN(c2cccc(CNc3nn4c(=O)c5ccccc5nc4s3)c2)CC1`, the Potency entry is “inactive”.
Take `O=S1(=O)N=C(Oc2ccccc2-c2ccccc2)c2ccccc21`: the Potency result is “inactive”.
Under `CC(C)(C)OC(=O)Cc1nnc(CNC(=O)c2ccccc2)s1` stands “inactive”; under `COCc1nn2c(=O)cc(N3CCNCC3)nc2s1`, “inactive”.
On to `COc1ccc(C2Nc3ccccc3C(=O)N2Cc2ccccc2)cc1COc1ccc(Cl)cc1` (stereo not drawn), for which the Potency result was “inactive”.
In the case of `N#Cc1nc(Nc2ccc3ccccc3c2)nc(NC2CCCC2)n1`, the Potency entry is “inactive”.
Next, `O=C(Cn1cc(CNCc2ccccc2)nn1)Nc1cc(C(F)(F)F)ccc1Cl`: “inactive”; `CCCC1CCN(C(=O)CC(c2ccc3c(c2)OCO3)c2c(O)cc(OC)cc2OC)C1` (stereo not drawn): “inactive”.
Next, `COc1ccc(NC(=O)C(OC(=O)CNC(=O)c2ccccc2)c2ccccc2)cc1F` (stereo not drawn): “inactive”; `Cc1ccccc1C(=O)n1ccc2cc(-c3nc(NC(=O)Cc4ccc5c(c4)OCO5)sc3C)ccc21`: “inactive”; `CC(C)Oc1cccc(-c2ccnc(N3CCC(C(N)=O)CC3)n2)c1`: “inactive”.
Under `N#Cc1c(-c2ccc3c(c2)OCO3)no[n+]1[O-]` stands “inactive”.
Take `Cc1cc2c(s1)c(C=O)c(C(=O)NCc1ccccc1F)n2C`: the Potency entry is “inactive”.
Next, `O=C1CCCC2=C1C(c1ccncc1Cl)N=C(Nc1nc3ccccc3o1)N2` (stereo not drawn): “inactive”; `c1cncc(-c2ccc(CNc3nc(N4CCOCC4)nc4ccccc34)cc2)c1`: “inactive”; `COc1ccccc1C1N=C(Nc2nc3ccccc3o2)NC2=C1C(=O)CCC2` (stereo not drawn): “inactive”.
Under `Cc1ccc(OCCn2c(CCNC(=O)c3ccco3)nc3ccccc32)cc1` stands “inactive”.
Next, `CCOC(=O)c1ccc(-c2ccc3ncnc(NCCc4cnc[nH]4)c3c2)o1`: “inactive”.

The values are drawn from PubChem BioAssay (NCATS).
